This is a sample that favours compounds with a hit; in the whole collection about 2.3% have one here.
PP5 primary: PP5 (human) phosphatase inhibition; P53041; purified PP5c, OMFP substrate fluorescence; inhibition, % at 6.7 µM; 320,000 tested, 0.18% active; AID 1987;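 active = inhibition above the campaign's mean inhibition across all tested compounds plus 3 SD, cut at about 9.5% in these data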
bovine MsrA act: bovine methionine sulfoxide reductase A activation; purified bovine MsrA, absorbance read-out; activation, % at 10.6 µM; 360,000 tested, 0.3% active; AID 602163; in the data active = activation above about 7.5%
MsrA inhibitor: inhibits bovine methionine sulfoxide reductase A. inhibition, % at 15.5 µM. purified bovine MsrA, absorbance read-out. 360,000 tested, 0.75% active; in the data active = inhibition above about 4.5%
PP1 counter: counter-screen for PP5 inhibitors: inhibitors of human PP1-alpha; purified PP1alpha, OMFP fluorescence; inhibition, % at 6.7 µM; P62136; 320,000 tested, 0.9% active;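 active = inhibition above the mean inhibition of all tested compounds plus 3 SD, computed separately for each screening campaign, cut at about 15% in these data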
Target sequence (P62136 whole entry, looked up): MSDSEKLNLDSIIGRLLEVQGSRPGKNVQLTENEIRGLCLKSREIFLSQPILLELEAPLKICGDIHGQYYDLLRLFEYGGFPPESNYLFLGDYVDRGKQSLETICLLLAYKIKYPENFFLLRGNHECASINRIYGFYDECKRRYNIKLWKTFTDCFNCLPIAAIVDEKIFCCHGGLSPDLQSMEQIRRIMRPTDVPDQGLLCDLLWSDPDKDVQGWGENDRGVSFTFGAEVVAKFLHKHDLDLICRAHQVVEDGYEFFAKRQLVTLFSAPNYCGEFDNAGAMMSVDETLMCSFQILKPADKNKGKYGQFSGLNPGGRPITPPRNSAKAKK
ZTA DNA inh: counter-screen for EBNA-1 inhibitors: inhibitors of Epstein-Barr virus ZTA | ZTA-DNA binding, fluorescence polarization | inhibition, % at 11 µM | 320,000 tested, 0.15% active | AID 2234; in the data active = inhibition above about 33%
EBNA-1 inh: blocks EBNA-1 binding to DNA. inhibition, % at 14.8 µM. 300,000 tested, 0.34% active. EBNA-1 DNA binding, fluorescence polarization; in the data active = inhibition above about 28%
EBNA-1 confirm: EBNA-1 (EBV) inhibition, confirmation; shares compounds with EBNA-1 inh; Recombinant EBNA-1 DBD, Cy5-DNA fluorescence polarization; inhibition, % at 14.8 µM; 830 tested, 35% active; AID 2292;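 active = mean inhibition across replicates above a set limit taken from the earlier primary screen, cut at about 28% in these data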
ZTA DNA inh trip: counter-screen for EBNA-1 inhibitors: Epstein-Barr virus ZTA inhibitors, triplicate. inhibition, % at 11.1 µM. 830 tested, under 10 active. shares compounds with EBNA-1 inh. Zta-ZRE DNA binding, Cy5 fluorescence polarization;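 active = mean inhibition over triplicates above a set limit taken from the primary EBNA-1 screen, cut at about 37% in these data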;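 also: purified full length Zta protein with Cy5 labeled ZRE DNA probe; inhibitors lower polarization by freeing the labeled DNA probe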
Of the large screens only hits and unclear results are named; the others gave an inactive call (follow-up assays come after a bar, where shown).

CCn1nc(-c2ccccc2)nc2c(=O)n(C)c(=O)nc1-2	bovine MsrA act 37, PP1 counter 39, ZTA DNA inh 74 (no result: MsrA inhibitor)
CCN1C[C@]2(COC(=O)c3ccccc3N)CC[C@H](OC)C34[C@@H]5C[C@H]6[C@H](OC)[C@@H]5[C@](O)(C[C@@H]6OC)[C@@](O)([C@H]13)[C@@H](OC)[C@@H]42	none
Clc1ccc(CO/N=C(\Cn2ccnc2)c2ccc(Cl)cc2Cl)c(Cl)c1	PP1 counter 33 (no result: bovine MsrA act, MsrA inhibitor)
O=C(c1cc2cc(Cl)ccc2[nH]1)N1CCC2(CC1)OCCO2	none
CC(C)(O)/C=C/C(=O)C(C)(O)C1C(O)CC2(C)C3CC=C4C(C=C(O)C(=O)C4(C)C)C3(C)C(=O)CC12C (stereo not given)	none (no result: PP5 primary, PP1 counter, ZTA DNA inh, EBNA-1 inh)
O=C(NCCN1CCC2(CC1)C(=O)NCN2c1ccccc1)c1ccc(Cl)cc1	none (no result: PP5 primary, bovine MsrA act, PP1 counter, ZTA DNA inh, EBNA-1 inh)
CN(C)C(=O)Oc1noc2cc(Cl)ccc12	EBNA-1 inh 34 | EBNA-1 confirm inactive | ZTA DNA inh trip inactive
O=c1c2ccccc2nc(/C=C/c2ccccn2)n1-c1ccccc1	ZTA DNA inh 151, EBNA-1 inh 118
Cc1cccc(N2C(=O)NC(=O)/C(=C/c3ccc([N+](=O)[O-])o3)C2=O)c1	ZTA DNA inh 37 (no result: bovine MsrA act, MsrA inhibitor)
CN1/C(=C\C=C\C2=[N+](C)c3ccc4ccccc4c3C2(C)C)C(C)(C)c2ccccc21	PP5 primary 12, PP1 counter 36, ZTA DNA inh active, EBNA-1 inh 101 (no result: bovine MsrA act, MsrA inhibitor)
O=c1[nH]c(=O)n(CCc2ccccc2)c(O)c1C=NCc1ccc2c(c1)OCO2	EBNA-1 inh 31 | EBNA-1 confirm 46 | ZTA DNA inh trip inactive
O=C(NCCN1CCC2(CC1)C(=O)NCN2c1ccccc1)c1ccccc1F	none (no result: PP5 primary, bovine MsrA act, PP1 counter, ZTA DNA inh, EBNA-1 inh)
CN(C)C(=O)Oc1c(Cl)cc(Cl)c2cccnc12	none
CCCC/C(C)=C/[C@@H](NP(=O)(c1ccccc1)c1ccccc1)c1ccccc1	PP1 counter 16
O=c1c2ccccc2[se]n1-c1ccccc1	bovine MsrA act 20
O=C(c1cc2cc(F)ccc2[nH]1)N1CCC2(CC1)OCCO2	PP1 counter 17
COC(=O)C1=C(c2ccccc2OCc2ccccc2)C[C@@H]2CC[C@H]1N2C(=O)NCc1ccc(C(C)(C)C)cc1	PP1 counter 17 (no result: EBNA-1 inh)
COc1ccc(-c2cc(-c3ccccc3)[n+](C)c(-c3ccccc3)c2)cc1	MsrA inhibitor 4.8
C=CCn1c(O)c(C=NCCN2CCOCC2)c(=O)[nH]c1=S	none
C=CC[N+]1(C)CC[C@]23c4c5ccc(O)c4O[C@H]2C(=O)CC[C@@]3(O)[C@H]1C5 (stereo not given in full)	none
CNc1ccc2oc(C[C@H]3O[C@@]4(CC[C@H]3C)O[C@H]([C@H](C)C(=O)c3ccc[nH]3)[C@H](C)C[C@H]4C)nc2c1C(=O)O	PP1 counter 17
COc1ccc(-[n+]2c(-c3ccccc3)cc(-c3ccc(C)cc3)cc2-c2ccccc2)cc1	none
c1ccc(OCC2CO2)cc1 (stereo not given)	none (no result: EBNA-1 inh)
Cc1ccc(-n2c(O)c(/C=N/N3CCCCC3c3cccnc3)c(=O)[nH]c2=S)cc1 (stereo not given)	MsrA inhibitor 4.5
COC(=O)C1=C(c2ccccc2OCc2ccccc2)C[C@@H]2CC[C@H]1N2C(=O)NCc1ccc(F)cc1	none (no result: EBNA-1 inh)
c1ccc(-c2[nH]c[n+](CC3CO3)c2-c2ccccc2)cc1 (stereo not given)	ZTA DNA inh 40 (no result: bovine MsrA act, MsrA inhibitor)
COC(=O)C1=C(c2ccc(F)cc2OCc2ccccc2)C[C@@H]2CC[C@H]1N2C(=O)NC1Cc2ccccc2C1	PP1 counter 17 (no result: EBNA-1 inh)
CC(=O)C1=C(C)OC2=C(C(=O)CCC2)[C@@]12C(=O)N(C)c1ccccc12	none (no result: PP5 primary, bovine MsrA act, PP1 counter, ZTA DNA inh, EBNA-1 inh)
COC(=O)C1=C(c2ccc(F)cc2OCc2ccccc2)C[C@@H]2CC[C@H]1N2C(=O)NCc1ccc(F)cc1	none (no result: EBNA-1 inh)
CCOc1ccccc1CN1CCCC(C(=O)c2cc(F)ccc2F)C1 (stereo not given)	none
Cc1ccc(-n2c(/C=C/c3ccccn3)nc3ccccc3c2=O)cc1	none (no result: PP5 primary, PP1 counter, ZTA DNA inh, EBNA-1 inh)
CCOC(=O)Cn1cc(C(=O)c2ccccc2)c2ccccc21	none
NNc1n[nH]c(=S)n1N	none
